High-throughput results: PubChem BioAssay, National Center for Advancing Translational Sciences (NCATS)
Sampled rows, rich in hits. Any-hit rate of the full collection: about 0.74%.
BLM inh: inhibitors of human Bloom syndrome helicase BLM; AID 2528; recombinant BLM DNA unwinding, fluorescence dequenching; P54132; Potency, µM (top dose mostly 56.1 µM), for inactives: at the highest dose activity change, negative = inhibition, usual class: inhibitors; 0.2% of 350,000 active;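 note: plate controls were vehicle for no effect and no enzyme for full effect; nearly all actives have a fitted effect of over 35% in size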
APE1 inh: APE1 (human) endonuclease inhibition. 0.35% of 350,000 active. Potency, µM (titrated, usually from 65.8 µM), for the others: at the highest dose activity change, negative = inhibition, most hits filed as inhibitors. AID 2517. P27695. recombinant APE1, TAMRA/BHQ-2 abasic DNA cleavage fluorescence;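 note: plate controls were vehicle for no effect and reference inhibitor for full effect; nearly all actives have a fitted effect of over 55% in size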
Target sequence (P27695 whole entry, looked up): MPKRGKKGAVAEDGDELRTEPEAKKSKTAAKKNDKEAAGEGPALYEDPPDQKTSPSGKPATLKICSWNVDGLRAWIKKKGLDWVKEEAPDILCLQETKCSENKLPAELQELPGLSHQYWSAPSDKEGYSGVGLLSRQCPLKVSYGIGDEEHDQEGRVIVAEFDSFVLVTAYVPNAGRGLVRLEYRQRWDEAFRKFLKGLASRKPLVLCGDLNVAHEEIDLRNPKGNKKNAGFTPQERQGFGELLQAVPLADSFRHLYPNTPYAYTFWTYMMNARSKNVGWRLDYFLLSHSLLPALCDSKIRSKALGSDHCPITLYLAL
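Step 1: APE1 (0.75 nM) with compound, 15 min RT. Step 2: add 50 nM fluorophore/quencher THF duplex. Step 3: three fluorescence reads 60 s apart (525/598 nm); read 3 minus read 1 = reaction progress.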
Tb PGK inh: T. brucei PGK inhibition. P07378. PGK/GAPDH coupled, Kinase-Glo luminescence, 60 min. Potency, µM (titrated, usually from 57.5 µM), inactives show top-dose activity change, negative = inhibition, hits mostly inhibitors. 0.043% of 380,000 active. AID 602233; note: % is set by controls: 0 for no effect and ±100 for the full control effect; nearly all actives have a fitted effect of over 60% in size
Target sequence (P07378 whole entry, looked up): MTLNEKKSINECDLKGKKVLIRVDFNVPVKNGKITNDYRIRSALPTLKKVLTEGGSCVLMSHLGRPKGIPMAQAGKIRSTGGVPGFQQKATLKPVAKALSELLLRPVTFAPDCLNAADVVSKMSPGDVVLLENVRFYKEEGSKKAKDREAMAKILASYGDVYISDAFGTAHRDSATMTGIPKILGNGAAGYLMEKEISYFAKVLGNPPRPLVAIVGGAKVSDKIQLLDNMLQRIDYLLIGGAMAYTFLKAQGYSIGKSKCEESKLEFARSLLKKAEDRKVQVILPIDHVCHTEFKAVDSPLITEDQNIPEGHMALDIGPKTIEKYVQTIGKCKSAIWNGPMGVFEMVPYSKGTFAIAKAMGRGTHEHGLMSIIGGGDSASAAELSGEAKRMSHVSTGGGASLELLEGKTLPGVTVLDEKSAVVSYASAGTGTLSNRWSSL
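Luminescent ATP detection (Kinase-Glo Plus) follows a 60-minute room-temperature incubation, with wells lacking PGK as controls. Buffer: 100 mM TEA (pH 7.6), 5 mM MgCl2, 0.01% Tween-20. Coupling enzyme GAPDH (100 nM final) supplies unstable 1,3-BPG in-well.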
FEN1 inh-1: blocks human flap endonuclease 1. Recombinant FEN1 flap cleavage, fluorescence, 15 min. Potency, µM (top dose mostly 114 µM), for the others: top-dose activity change, negative = inhibition, hits mostly inhibitors. 0.35% of 390,000 active; note: % is set by controls: 0 for no effect and ±100 for the full control effect; nearly all actives have a fitted effect of over 65% in size
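In this screen, 50 nM flap DNA substrate was added to 10 nM FEN1 pretreated with compound for 15 min at room temperature; cleavage was followed with reads at 0 and 15 min, and Hill fitting gave concentration–response parameters.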
RECQ1 helicase: RECQ1 (human) helicase inhibition; P46063; RECQ1 DNA unwinding, red fluorescence kinetic read; Potency, µM (series often up to 57.3 µM), for inactives: top-dose activity, negative = inhibition, most hits filed as inhibitors; 0.54% of 240,000 active; AID 2549;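 note: plate controls were vehicle for no effect and no enzyme for full effect; nearly all actives have a fitted effect of over 30% in size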
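RECQ1T1 50 nM; forked duplex (20 bp + 30-nt ss tails) 200 nM, ATP 2 mM final; pH 8.0, 2 mM MgCl2, 2.5 ug/ml poly(dI-dC); 15 min compound preincubation; discontinuous kinetic read over 2 h at RT.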
FEN1 inh-2: FEN1 inhibition, cherry-pick retest; shares compounds with FEN1 inh-1; FEN1 flap cleavage, TAMRA/BHQ2 fluorogenic DNA substrate; Potency, µM, hits mostly inhibitors; 79% of 880 active; AID 720498; note: nearly all actives have a fitted effect of over 60% in size
Starred values were filed as active, the others as inactive; i = inactive; ? = inconclusive; nt = not tested or not shown. Calls come from the whole dose curve; as a rule, active = well fitted curve in the direction sought with a large enough effect; inconclusive = small, poorly fitted or top-dose-only effect, or another doubt; inactive = no such curve, though single readings can be large; an effect the other way counts as inactive or inconclusive. Potency is the fitted concentration of half-maximal effect.

SMILES	BLM inh	APE1 inh	Tb PGK inh	FEN1 inh-1	RECQ1 helicase	FEN1 inh-2
Cc1cccc(OCC(=O)Nc2cc(S(=O)(=O)N3CCCCC3)ccc2N2CCN(C)CC2)c1	-1.9%	-0.7%	-9.5%	-4.9%	1.1%	nt
O=C(O)c1ccc(-n2cccc2/C=N\NC(=O)c2cc3cc(Br)ccc3o2)cc1	-5.6%	3.55µM*	?	?	?	?
O=C1CC(c2ccco2)CC(O)=C1C=Nc1cc(Cl)cc(Cl)c1 (stereo not given)	-6.6%	?	-2.1%	?	?	nt
CC[n+]1c(/C=C/C=C/N(C(C)=O)c2ccccc2)sc2cc(OC)ccc21	?	-5.6%	-12.7%	50.1µM*	-14.3%	42.6*
COc1ccc(C(=O)Nc2cc(C)c(O)c(-c3nc4ccccc4s3)c2)cc1OC	-3.8%	nt	1.9%	17.6%	nt	nt
COC(=O)c1nn(-c2ccccc2)c(=O)cc1O	0.4%	-3.3%	-2.4%	-0.5%	-7.0%	nt
CCCCC[n+]1cccc2c3ccccc3ccc21	0.6%	?	-6.3%	-12.2%	63.4%	nt
CCCCNC(=O)CN1C(=O)NC2(CCCc3ccccc32)C1=O (stereo not given)	-0.5%	1.6%	-5.0%	-2.3%	i	nt
CCCc1cc(=O)oc2cc(OCC(=O)Nc3ccc(S(N)(=O)=O)cc3)ccc12	?	?	?	?	nt	67.5*
COc1cccc2c1C(=O)c1c(O)c3c(c(O)c1C2=O)CC(O)(C(=O)CO)CC3OC1CC(N(C)C)C(O)C(C)O1 (stereo not given)	nt	nt	-14.2%	17.8µM*	nt	33.8*
Cc1ccc(S(=O)(=O)c2c(N)n(-c3ccccc3)c3nc4ccccc4nc23)cc1	-8.0%	?	i	-10.9%	-13.1%	nt
CCCc1cc(=O)[nH]c(SCC(=O)NC)n1	-1.5%	?	-7.6%	4.0%	-4.3%	nt
O=[N+]([O-])c1cc2ccccc2c(O)c1O	nt	nt	?	nt	nt	15.1*
Cc1cc(/C=N/O)c(C)n1-c1ccccc1	0.1%	-1.1%	-4.5%	9.4%	-2.7%	nt
Cc1cc(C)c(S(=O)(=O)/N=C2/C=C(Sc3ncn[nH]3)C(=O)c3ccccc32)cc1C	10µM*	?	?	50.1µM*	11.1%	33.8*
CN(C)CCNc1ccc2ncn3c4ccc(O)cc4c(=O)c1c23	nt	nt	i	8.91µM*	nt	4.78*
CN1CCc2c(sc(/N=C/c3c[nH]c4ccccc34)c2C(N)=O)C1	-17.8%	-3.9%	-1.1%	?	1.8%	75.7*
c1ccc2nc3c(nc2c1)c1ccccc1n3CCN1CCOCC1	87.5%	-2.7%	-9.4%	?	-3.0%	?
COc1cc2cc(-c3ccc(O)cc3O)nc(C)c2cc1OC	-15.4%	-6.2%	i	?	nt	?
O=C(O)C(c1ccccc1)N1C(=O)/C(=C\c2ccc(O)c(O)c2)SC1=S (stereo not given)	7.3%	-37.6%	?	?	nt	30.1*
N#C/C(=C\c1ccc([N+](=O)[O-])o1)C(=O)Nc1ccc(F)cc1	-24.2%	20.7%	6.2%	-19.1%	i	47.8*
CCOC(=O)c1c(C)oc2ccc(O)cc12	-4.3%	2.4%	3.1%	1.2%	i	nt
O=c1c2c(-c3ccccc3)csc2nc2c3ccccc3c(NCCN3CCOCC3)nn12	278.8%	?	-1.1%	39.8µM*	48.3%	21.3*
COC1=C(OC)C(=O)c2ccccc2C1=O	nt	-5.1%	nt	?	-11.0%	nt
CCN=c1scc(C)n1/N=C/c1ccc(O)c(O)c1O	-18.8%	?	-9.6%	?	25.1µM*	?
SMILES	BLM inh	APE1 inh	Tb PGK inh	FEN1 inh-1	RECQ1 helicase	FEN1 inh-2
O=C(CCc1ccc(O)cc1)c1c(O)cc(O)cc1O[C@H]1OC(CO)C(O)C(O)C1O (stereo not given in full)	5.3%	-1.8%	nt	nt	-6.5%	nt
O=[N+]([O-])c1ccc(/C=N/Nc2nc(N3CCCCCC3)nc(N3CCCCCC3)n2)o1	-18.4%	7.6%	-5.8%	35.5µM*	0.4%	37.9*
O=C(Nc1ccccn1)c1ccc(-c2ccccc2)cc1	-8.5%	-3.0%	-16.2%	-16.3%	nt	nt
Cn1cc(/C=C/c2cc[n+](C)cc2)c2cc(F)ccc21	85.3%	22.5%	0.0%	44.7µM*	nt	37.9*
CCCCNC(=O)C1CCN(S(=O)(=O)c2ccc3c(c2)CC(C)N3C(=O)C2CC2)CC1 (stereo not given)	-0.6%	8.3%	-3.0%	1.7%	nt	nt
Cc1c(C(=O)Nc2ccccc2)cn2c(nc3ccccc32)c1C#N	-3.8%	1.3%	4.7%	-7.0%	i	nt
N#CC(C#N)=C1C=C2C=C(N3CCCCCC3)CCC2CC1 (stereo not given)	12.6µM*	?	nt	?	28.2µM*	67.5*
CN(C)S(=O)(=O)c1ccc2nnn(O)c2c1	1.1%	0.2%	i	8.1%	i	nt
Cc1c(C(=O)N2CCN(Cc3cccs3)CC2)oc2ccccc12	nt	39.6%	i	-13.9%	nt	nt
Oc1ccc(C2=Nn3c(nnc3-c3ccco3)SC2)cc1O	?	-1.5%	?	50.1µM*	3.0%	42.6*
COc1ccc(CCCc2nnc(SCC(=O)N/N=C\c3ccc(O)c(OC)c3)o2)cc1C	-3.0%	-6.1%	-0.4%	-6.0%	2.9%	nt
O=C(ONC(=O)C1CCCCC1C(=O)NOC(=O)c1ccccc1)c1ccccc1 (stereo not given)	nt	nt	2.3%	17.8µM*	nt	13.5*
Cc1ccc(-n2cccc2/C=C2/C(=N)N3C(=NC2=O)SN=C3S(C)(=O)=O)cc1Cl	28.2µM*	17.4%	-8.6%	?	-10.0%	84.9*
CC(=O)n1nc(-c2cccnc2)nc1N	-0.4%	-0.7%	-2.7%	1.8%	7.6%	nt
CN(/N=C/c1ccc(-c2ccc([N+](=O)[O-])cc2)o1)c1ccccc1	-5.8%	16.1%	-2.4%	5.4%	nt	nt
CCN(CC)Cc1cc2[nH]c3c4ccc(Cl)cc4ncc3c2cc1OC	87.5%	?	-3.4%	14.1µM*	i	?
O=C(CCNC(=O)c1ccc([N+](=O)[O-])cc1)Nc1nc2ccccc2[nH]1	nt	23.7%	-3.1%	0.8%	nt	nt
Cc1cc(NCc2ccccc2Cl)n2nnnc2n1	3.3%	5.0%	-6.3%	6.2%	-29.4%	nt
CC1(C)Cc2c(c(-c3ccccc3)[nH]c(=O)c2C#N)CS1	-4.5%	-5.6%	-0.6%	-5.0%	-1.3%	nt
CCOc1cc(/C=C2\SC(=S)N(C(C(=O)O)c3ccccc3)C2=O)ccc1O (stereo not given)	?	12.1%	i	?	6.7%	84.9*
Cc1cc(N)c2cc(NC(=O)/C=C/c3ccccc3Cl)ccc2n1	131.4%	8.2%	-6.8%	?	63.9%	75.7*
Cc1cccc(NS(=O)(=O)c2ccc3c(c2)CCN3C(=O)CCC(=O)O)c1C	-1.7%	nt	-2.1%	2.4%	nt	nt
